Inconclusive results are not listed. Where a call stands in place of a potency, no number is given. The source made the active and inactive calls. The call rests on the fitted dose curve; in most records, active means well fitted inhibition curve with a large enough effect; inconclusive means small, poorly fitted or top-dose-only effect; inactive means no such curve, though single readings can be large or run the other way.
The compounds below were run against Nicotinamide N-methyltransferase (Homo sapiens) (UniProt P40261) (assay: qHTS Assay for Inhibitors of N-terminal methyltransferase 1 (NTMT1): NNMT MTaseGlo counterscreen assay). Details: NNMT enzyme, MTase-Glo luminescence counterscreen; series mostly up to 57.1 µM.
Description: Assay Submitter (PI): Rong Huang Ph.D, Purdue University, West Lafayette, IN 47907
The N-terminal methytransferase 1 is the first methyltransferase that methylates protein alpha-N-amines and plays an important role in regulating cell mitosis, chromatin interactions and DNA repair. It is observed to be over-expressed in various cancer patient tissues like malignant melanoma and colorectal cancer tissues. Knockdown of NTMT1 in cancer cells causes cell mitotic defects and enhances sensitivity to DNA damaging chemotherapeutics. […] These critical cellular processes in which NTMT1 is implicated, coupled with emerging links to cellular dysfunction, strengthen the inference that NTMT1 is a compelling novel anticancer target. Progress have been made in understanding the molecular properties of NTMT1 and the biological consequences of protein alpha-N-terminal methylation, but there are no specific small molecule probes available for NTMT1 to fully characterize its MTase activity. To address this unmet need, a panel of assay is created and established to enable quantitative high-throughput screening (qHTS) for novel, potent, and selective small molecule NTMT1 inhibitors. Two orthogonal qHTS that use different reagents (ThioGlo vs. MTaseGlo) are developed for primary robotic screening against the NCATS chemical library of more than 400,000 small molecules. Identified inhibitors are reacquired, validated, and further characterized.
MTaseGlo Assay is a luminescence screen that measure the activity of methyltransferases based on the reaction product S-adenosyl homocysteine (SAH). The substrate SAM is converted to SAH upon enzyme activation. MTase-Glo reagent and detection solution convert SAH to ATP and measure the light from the luciferase reaction. Nicotinamide N-methyltransferase (NNMT) is a cystolic enzyme that catalyzes the transfer of a methyl group from the co-factor SAM onto the substrate, nicotinamide (NA) to form 1-methyl-nicotinamide (MNA) and SAH. NNMT MTaseGlo assay is used as a counterscreen to evaluate selectivity of identified inhibitors.
Early Translation Branch (ETB)
National Center for Advancing Translational Sciences (NCATS)
National Institute of Health (NIH)
NNMT enzyme, SAM, NA, and control is provided by the Huang laboratory.
In brief, 3 µL of enzyme mixture (final concentrations of 125 nM and 100 µM for NNMT and SAM, respectively) into all wells of a 1,536-well solid-bottom white plate (Greiner Bio One, Monroe, NC). 23 nL of DMSO or compound (final concentration range 234 nM to 143 microM) was transferred via Wako Pin-tool (Wako Automation, Richmond, VA) and incubated (RT) for ~15 minutes. Next, 1 µL of substrate (final concentration 1 µM NA) or buffer was dispensed, and the reaction proceeded for 30 minutes (RT, protected from light) followed by a 1 microL addition of [5X] MTase-Glo Reagent(R). Samples were incubated (RT, protected from light) for 30 minutes to allow for SAH to be converted to ADP, followed by a 5 microL addition of [1X] MTase-Glo Detection Solution(R) to allow for ADP to be converted to ATP, which was then detected with a luciferase reaction. Samples were centrifuged for 15 seconds at 1,000 RPM's, followed by a RT incubation for 30 minutes. Plates were then read using Luminescence optics on a ViewLux detector. Data were normalized to no-enzyme (0% activity) and no-inhibitor (DMSO; 100%) controls, and the resulting percent inhibition data were fitted to a 4-parameter Hill equation using Graphpad Prism.
Potency means the concentration at half of the fitted maximal effect.

Chain of Nicotinamide N-methyltransferase (Homo sapiens) (P40261 whole entry, looked up): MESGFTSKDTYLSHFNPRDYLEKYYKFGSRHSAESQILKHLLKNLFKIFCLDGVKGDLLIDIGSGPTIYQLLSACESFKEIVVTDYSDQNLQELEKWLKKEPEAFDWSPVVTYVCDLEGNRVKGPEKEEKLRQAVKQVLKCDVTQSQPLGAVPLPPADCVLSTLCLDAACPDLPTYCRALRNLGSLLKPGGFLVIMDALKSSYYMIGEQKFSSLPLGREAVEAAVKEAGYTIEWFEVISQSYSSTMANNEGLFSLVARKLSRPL

Row | SMILES | Potency
1 | CC(C)=CCOc1c2occc2cc2ccc(=O)oc12 | inactive
2 | C[N+]1(C)C2CCC1CC(OC(=O)c1c[nH]c3ccccc13)C2 (stereo not given) | inactive
3 | CN[C@@H]1C[C@@H](c2ccc(Cl)c(Cl)c2)c2ccccc21 | inactive
4 | COC[C@H]1OC(=O)c2coc3c2[C@@]1(C)C1=C(C3=O)C2CCC(=O)[C@@]2(C)C[C@H]1OC(C)=O (stereo not given in full) | inactive
5 | CCCN(CCC)[C@H]1CCc2c(F)ccc(O)c2C1 | inactive
6 | Clc1ccc(N2CC3CCC(C2)N3)nn1 | inactive
7 | C[N+](C)(C)CC#CCN1CCCC1=O | inactive
8 | N#CC(C#N)=Cc1ccc(O)c(O)c1 | inactive
9 | NC(=O)CI | inactive
10 | CC(C)(C)c1cc(C=C(C#N)C#N)cc(C(C)(C)C)c1O | inactive
11 | O=[N+]([O-])c1cc(O)c(O)c([N+](=O)[O-])c1 | inactive
12 | NC(N)=Nc1ccc2[nH]c3c(c2c1)C[C@@]1(O)[C@H]2Cc4ccc(O)c5c4[C@@]1(CCN2CC1CC1)[C@H]3O5 | inactive
13 | CC(=O)c1c(O)c(C)c(O)c(Cc2c(O)c3c(c(C(=O)/C=C/c4ccccc4)c2O)OC(C)(C)C=C3)c1O | inactive
14 | CC(N)Cc1c[nH]c2ccc(O)cc12 (stereo not given) | inactive
15 | O=C1CC[C@@]2(O)C3Cc4ccc(O)c5c4C2(CCN3CC2CC2)[C@H]1O5 (stereo not given in full) | inactive
16 | NCC(O)c1cc(O)c(O)cc1F (stereo not given) | inactive
17 | CC(N)[C@H](O)c1ccc(O)c(O)c1 (stereo not given in full) | inactive
18 | CCn1cnc2c(Nc3cccc(Cl)c3)nc(N[C@@H]3CCCC[C@@H]3N)nc21 | inactive
19 | NC1CCc2cc(O)c(O)cc2C1 (stereo not given) | inactive
20 | COc1ccc2c(c[n+](C)c3c4cc5c(cc4ccc23)OCO5)c1OC | 12.6 µM (active)
21 | O=[N+]([O-])c1ccc2nc(N3CCNCC3)ccc2c1 | inactive
22 | c1ccc(CCCN2CCN(CCOC(c3ccccc3)c3ccccc3)CC2)cc1 | inactive
23 | CNCCc1c[nH]c2ccc(O)cc12 | inactive
24 | C[N+]1(C)CCN(c2ccccc2)CC1 | inactive
25 | Ic1ccccc1CNC1C2CCN(CC2)C1C(c1ccccc1)c1ccccc1 (stereo not given) | inactive
